# Screening results: PubChem, several laboratories
# MPTP inh = blocks calcium-induced mitochondrial swelling | isolated mouse mitochondria, Ca2+ swelling absorbance, 30 min | inhibition, % at 10 µM | 360,000 compounds, 1.4% hits | AID 602449;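 active means inhibition of 50% or more, scaled per plate between neutral and stimulator controls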;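 further: 0% = DMSO wells given calcium and 100% = 1 mM EGTA wells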
# Mdm2 MdmX PPI = disrupts the human Mdm2-MdmX interaction; inhibition, % at 8 µM; SaOS-2 split-luciferase Mdm2/MdmX complementation, luminescence; AID 485346; 330,000 compounds, 3% hits;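 active means inhibition of at least 50% at 8 µM in the primary screen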
# Target sequence (O15151 whole entry, looked up): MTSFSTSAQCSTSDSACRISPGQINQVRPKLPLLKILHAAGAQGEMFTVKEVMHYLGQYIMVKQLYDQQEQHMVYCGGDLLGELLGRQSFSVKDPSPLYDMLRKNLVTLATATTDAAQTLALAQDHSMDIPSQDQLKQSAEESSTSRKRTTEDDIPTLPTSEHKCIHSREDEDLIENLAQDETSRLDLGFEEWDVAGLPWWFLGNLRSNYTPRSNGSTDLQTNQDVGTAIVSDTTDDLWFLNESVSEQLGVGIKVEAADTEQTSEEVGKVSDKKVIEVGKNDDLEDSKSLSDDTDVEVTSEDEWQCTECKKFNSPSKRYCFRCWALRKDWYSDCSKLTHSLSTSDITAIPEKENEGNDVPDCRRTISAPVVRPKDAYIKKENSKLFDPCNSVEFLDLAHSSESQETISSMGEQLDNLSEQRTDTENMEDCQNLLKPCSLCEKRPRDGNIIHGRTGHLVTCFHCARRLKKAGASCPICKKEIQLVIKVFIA
# Target sequence (Q00987 whole entry, looked up): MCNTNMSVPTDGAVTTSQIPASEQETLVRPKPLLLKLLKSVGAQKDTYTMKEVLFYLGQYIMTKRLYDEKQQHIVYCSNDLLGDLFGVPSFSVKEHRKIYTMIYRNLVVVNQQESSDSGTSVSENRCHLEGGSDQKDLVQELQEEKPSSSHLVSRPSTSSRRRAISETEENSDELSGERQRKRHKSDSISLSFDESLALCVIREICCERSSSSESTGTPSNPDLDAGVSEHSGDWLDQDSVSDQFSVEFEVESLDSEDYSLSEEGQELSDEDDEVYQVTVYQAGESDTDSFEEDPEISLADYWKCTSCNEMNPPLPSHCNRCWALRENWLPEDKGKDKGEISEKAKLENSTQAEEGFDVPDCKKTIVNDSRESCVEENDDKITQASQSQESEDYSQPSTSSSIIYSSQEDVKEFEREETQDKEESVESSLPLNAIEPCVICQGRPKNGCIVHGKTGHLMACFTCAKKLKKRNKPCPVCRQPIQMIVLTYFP
# Beta cell apopt = beta cell apoptosis inhibition. INS-1E cytokine-induced death, ATP luminescence, 48 h; percent of positive-control rescue, neutral wells zero. protection from apoptosis, % (no concentration beside the values). 300,000 compounds, 0.8% hits. AID 435005;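 active means Every replicate reaches about 75%, or at least half do and their mean reaches it too, limit read from the data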;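 further: 0% = cytokine-treated negative control wells and 100% = positive control rescue; higher means more ATP so stronger rescue from cytokine killing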
# NR3A LBD binder = modulates the human NR3A ligand-binding domain; NR3A LBD differential scanning fluorimetry, Tm shift; 0% = protein alone, 100% = glycine-bound protein; Tm shift relative to glycine control, % at 25 µM; 340,000 compounds, 2.5% hits; AID 1259313;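 active means melting temperature shift of at least 10% of the positive control shift, at one fixed dose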
# SKKanGAS inh = inhibitors of SKKanGAS S. pyogenes growth in kanamycin (SK-promoter or general growth effect); BacTiter-Glo, 6 h; inhibition, % at 7.5 µM; 300,000 compounds, 1.3% hits;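 active means mean replicate score, as percent of positive control median, at least 50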;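 further: strain carries kanamycin resistance gene driven by streptokinase promoter and grows in 40 µg/ml kanamycin; loss of luminescence reflects streptokinase promoter inhibition or plain growth inhibition; 0% = median of DMSO wells and 100% = positive control at its reference dose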
# CSC inhib = blocks cancer stem cells; 300,000 compounds, 1.1% hits; cancer stem cell-like cells viability, luminescence; inhibition, % at 7.5 µM; in the data active means inhibition above about 75%; tested in HMLE shEcad cells
# The depositor's hits bear a star; / = no result given. Hits are enriched below; roughly 6.9% of the tested compounds scored in any of these assays.
SMILES,MPTP inh,Mdm2 MdmX PPI,Beta cell apopt,NR3A LBD binder,SKKanGAS inh,CSC inhib
O=C(N/N=C/c1cc2c(cc1Cl)OCO2)c1cc(-c2ccccc2)n[nH]1,1.5,16.3,0.5,32.4*,23.2,24.8
CCN(CC)CCN1C(=O)C(O)=C(C(C)=O)C1c1ccc(OC)c(OC)c1 (stereo not drawn),2.7,16.5,-6.4,11.0*,-7.5,-1.4
c1ccc(C[C@H]2CN=C(Nc3ccccc3)N2CCCC2CCCC2)cc1,3.0,35.1,-0.8,-1.8,3.1,12.8
C[C@H](CO)N1C[C@H](C)[C@@H](CN(C)C(=O)Nc2ccc3c(c2)OCO3)Oc2c(NC(=O)Nc3ccc4c(c3)OCO4)cccc2C1=O,-0.3,29.0,-2.9,-39.5,/,2.9
O=C(NNC(=O)c1ccc(NC(=O)c2ccccc2)cc1)c1ccccc1,-0.5,-4.2,-8.1,3.1,5.3,-8.8
CC1(C)CCCN(C(=O)N2c3ccccc3Sc3ccccc32)C1,1.5,-5.3,/,2.7,79.7*,24.2
COc1ccc(-c2cn(Cc3ccc4ccccc4c3)nn2)cc1,2.7,-4.2,-8.3,1.4,-5.1,-1.8
c1ccc2c(-c3cc(NCc4ccncc4)n4nccc4n3)cccc2c1,0.6,/,/,/,/,/
O=C(N/N=C/c1ccc(O)cc1O)C1CC1,-0.5,28.2,-2.7,0.2,-3.1,-5.2
O=C1c2ccccc2NC(c2ccc(F)cc2)N1Cc1ccccc1 (stereo not drawn),0.7,-22.2,/,-1.7,9.5,12.7
C/C(=N\NC(=O)c1cc(Br)ccc1O)c1cccc(NC(=O)c2ccccc2F)c1,6.9,19.3,0.6,8.4,63.2*,16.7
Cc1ccc(S(=O)(=O)N2CCN(Cc3ccccc3C(F)(F)F)CC2)cc1,-0.7,1.5,-6.9,20.2*,-13.4,-4.2
CC1C(=O)N2CCCc3cc(S(=O)(=O)N(C)CCC#N)cc1c32 (stereo not drawn),-1.5,-22.9,-3.7,-3.0,-1.0,-7.1
CCOc1cc(OCC)cc(C(=O)NC(=S)Nc2cccc(C(F)(F)F)c2)c1,3.9,30.2,-2.5,-4.0,30.3,2.2
Cc1cc(S(=O)(=O)N2CCCC2C(=O)N2CCOCC2)c(C)cc1Cl (stereo not drawn),2.4,3.3,1.6,58.2*,5.2,-2.8
COC(=O)c1c(NC(=O)COC(=O)CC(NC(C)=O)c2ccccc2)sc(C)c1C (stereo not drawn),-0.5,17.7,-1.3,-0.7,3.0,-7.5
COc1ccc(/C=N/NC(=O)c2cc(C34CC5CC(CC(C5)C3)C4)[nH]n2)cc1O,0.2,17.7,-4.4,-6.7,12.4,96.6*
O=C(CN1CCCC1)Nc1sc2c(c1C(=O)Nc1ccc(Br)cc1)CCC2,2.7,-7.0,/,-1.6,60.9*,12.4
O=C(NC1CCN(C(=O)Nc2ccccc2Cl)CC1)c1ccccc1,-1.1,-20.3,6.1,-0.7,1.1,-24.4
CCOC(=O)/C(C#N)=C/c1cc(C)n(-c2ccc(Br)cc2)c1C,/,-5.6,2.5,/,-2.5,-3.9
Cc1ccc(NC(=O)CSCC(=O)N(CCC(C)C)c2c(N)n(Cc3ccccc3)c(=O)[nH]c2=O)cc1,0.0,9.1,/,-2.3,/,/
CCCOC1CCCN(C(=O)c2cc(COc3ccc(-n4cncn4)cc3)on2)C1 (stereo not drawn),3.3,-19.1,18.6,-0.1,-13.3,12.6
O=C(CCNC(=O)c1ccc(Cl)cc1)Nc1cccc(S(=O)(=O)N2CCCCCC2)c1,0.7,29.0,-2.7,28.6*,-3.2,-14.5
O=C(CC1C(=O)NCCN1C(=O)Nc1ccc(C(F)(F)F)cc1)Nc1ccc(F)cc1 (stereo not drawn),-4.3,11.4,/,14.2*,9.7,11.0
CC1CCN(C2(O)C(=O)Nc3ccc(Br)cc32)CC1 (stereo not drawn),-0.4,-19.4,-9.1,0.2,-2.5,-4.0
SMILES,MPTP inh,Mdm2 MdmX PPI,Beta cell apopt,NR3A LBD binder,SKKanGAS inh,CSC inhib
O=C(Nc1ccc(NC(=O)c2cccs2)cc1)c1ccccc1,0.2,-15.0,7.2,15.9*,0.9,9.9
COc1ccc(NC(=O)C/C(C)=N/NC(=O)c2ccco2)c([N+](=O)[O-])c1,-2.5,6.5,2.2,-2.2,-0.7,-4.8
CC(C)(C)C(=O)CN1CCN(S(=O)(=O)c2ccc(F)cc2)CC1,-1.7,9.6,-8.1,12.2*,2.4,-16.9
CC1=C(SCc2ccccc2)C(=O)c2ccccc2C1=O,0.8,/,/,-8.5,/,/
CCOc1ccc(CCN2C(=S)N([C@@H](Cc3ccc(O)cc3)CN3CCC[C@@H]3CN3C(=S)NC[C@@H]3CC(C)C)C[C@@H]2CC(C)C)cc1,1.3,/,/,/,/,/
O=C(Nc1nccs1)C1CCN(S(=O)(=O)c2ccc3c(c2)OCCCO3)CC1,-1.2,27.9,4.2,13.7*,3.9,2.8
Cc1ccc(-n2ccc(=O)c(C(=O)Nc3ccc(S(=O)(=O)N4CCOCC4)cc3)n2)cc1,-0.8,5.8,0.8,11.9*,-8.1,4.5
c1ccc(C(c2ccccc2)c2nc(-c3cccnc3)no2)cc1,0.3,13.7,-2.5,15.7*,-4.1,-3.7
O=C1C(=Cc2cn(-c3ccccc3)nc2-c2ccc(OCc3ccc(Cl)cc3)cc2)SC(=S)N1CCS(=O)(=O)O,1.0,/,/,/,/,/
Cc1cc2c(cc1C)N(C(=O)CSC1=NCCS1)C(C)(C)c1ssc(=S)c1-2,0.9,42.7,-3.9,-3.6,-2.1,/
C1CCc2c(nc3nnnn3c2NCC2CC2)C1,0.2,14.1,0.6,0.4,-1.0,-6.3
Cc1cc(C)c2c(n1)sc1c(=O)n(CC(=O)c3ccccc3)cnc12,1.7,-14.1,-7.1,8.1,93.1*,34.4
COc1cc(F)ccc1-c1cc(C(=O)NCc2cc(C(F)(F)F)cc(C(F)(F)F)c2)[nH]n1,2.8,/,/,/,/,/
CC[C@H]1OC(=O)[C@H](C)[C@@H](O[C@H]2C[C@@](C)(OC)[C@@H](O)[C@H](C)O2)[C@H](C)[C@@H](O[C@@H]2O[C@H](C)C[C@H](N(C)C)[C@H]2O)[C@](C)(OC)C[C@@H](C)C(=O)[C@H](C)[C@@H](O)[C@]1(C)O,4.2,-17.8,-5.9,0.0,104.4*,-19.3
Nc1nn2c(C(F)(F)F)cc(=O)[nH]c2c1N=Nc1cccc(F)c1,1.4,10.5,-10.6,21.1*,33.1,-0.4
O=C(NNC(=S)NC(=O)c1ccc(Br)cc1)c1ccc([N+](=O)[O-])cc1,24.7,30.9,1.8,-2.9,100.2*,8.0
N#CC1C(=O)NC(=O)C(C#N)C12CCCc1sccc12 (stereo not drawn),0.3,/,/,/,/,/
CN(C(=O)c1ccnn1C)C1CCCN(Cc2ccccc2F)C1 (stereo not drawn),-1.2,4.1,-5.1,4.3,-2.2,4.1
O=C(NNC(=O)c1ccc(Br)s1)c1cccc(Cl)c1,1.4,0.8,-2.0,-1.3,/,/
CN=C1S/C(=C/c2cn(CC(=O)OC)c3ccccc23)C(=O)N1C,3.0,2.9,0.5,11.9*,0.3,-1.5
Cc1cccnc1NC(=O)C(c1ccccc1)c1ccccc1,-1.4,23.7,-7.5,5.3,-1.6,-7.1
COc1cccc(CN(C)c2nc(-c3cccs3)nc3ccccc23)c1,6.0,2.6,11.1,-4.3,18.2,50.3
